# Many of the other results were omitted from the sample, so hits are more common in it than they were.
# KDM5B inhibitor – Primary screen for KDM5B Histone Demethylases FDH-coupled qHTS; Lysine-specific demethylase 5B (Homo sapiens), Q9UGL1; KDM5B demethylase, FDH-coupled NADH fluorescence (FDH is formaldehyde dehydrogenase); Potency, µM (titrated, usually from 57.7 µM), actives largely listed as inhibitors; 220,000 tested, 2.6% active; AID 1347165, 2019; active = well fitted inhibition curve with a large enough effect; note: 0% is about no effect; nearly all actives have a fitted effect of over 70% in size
# Target sequence (Q9UGL1 whole entry, looked up): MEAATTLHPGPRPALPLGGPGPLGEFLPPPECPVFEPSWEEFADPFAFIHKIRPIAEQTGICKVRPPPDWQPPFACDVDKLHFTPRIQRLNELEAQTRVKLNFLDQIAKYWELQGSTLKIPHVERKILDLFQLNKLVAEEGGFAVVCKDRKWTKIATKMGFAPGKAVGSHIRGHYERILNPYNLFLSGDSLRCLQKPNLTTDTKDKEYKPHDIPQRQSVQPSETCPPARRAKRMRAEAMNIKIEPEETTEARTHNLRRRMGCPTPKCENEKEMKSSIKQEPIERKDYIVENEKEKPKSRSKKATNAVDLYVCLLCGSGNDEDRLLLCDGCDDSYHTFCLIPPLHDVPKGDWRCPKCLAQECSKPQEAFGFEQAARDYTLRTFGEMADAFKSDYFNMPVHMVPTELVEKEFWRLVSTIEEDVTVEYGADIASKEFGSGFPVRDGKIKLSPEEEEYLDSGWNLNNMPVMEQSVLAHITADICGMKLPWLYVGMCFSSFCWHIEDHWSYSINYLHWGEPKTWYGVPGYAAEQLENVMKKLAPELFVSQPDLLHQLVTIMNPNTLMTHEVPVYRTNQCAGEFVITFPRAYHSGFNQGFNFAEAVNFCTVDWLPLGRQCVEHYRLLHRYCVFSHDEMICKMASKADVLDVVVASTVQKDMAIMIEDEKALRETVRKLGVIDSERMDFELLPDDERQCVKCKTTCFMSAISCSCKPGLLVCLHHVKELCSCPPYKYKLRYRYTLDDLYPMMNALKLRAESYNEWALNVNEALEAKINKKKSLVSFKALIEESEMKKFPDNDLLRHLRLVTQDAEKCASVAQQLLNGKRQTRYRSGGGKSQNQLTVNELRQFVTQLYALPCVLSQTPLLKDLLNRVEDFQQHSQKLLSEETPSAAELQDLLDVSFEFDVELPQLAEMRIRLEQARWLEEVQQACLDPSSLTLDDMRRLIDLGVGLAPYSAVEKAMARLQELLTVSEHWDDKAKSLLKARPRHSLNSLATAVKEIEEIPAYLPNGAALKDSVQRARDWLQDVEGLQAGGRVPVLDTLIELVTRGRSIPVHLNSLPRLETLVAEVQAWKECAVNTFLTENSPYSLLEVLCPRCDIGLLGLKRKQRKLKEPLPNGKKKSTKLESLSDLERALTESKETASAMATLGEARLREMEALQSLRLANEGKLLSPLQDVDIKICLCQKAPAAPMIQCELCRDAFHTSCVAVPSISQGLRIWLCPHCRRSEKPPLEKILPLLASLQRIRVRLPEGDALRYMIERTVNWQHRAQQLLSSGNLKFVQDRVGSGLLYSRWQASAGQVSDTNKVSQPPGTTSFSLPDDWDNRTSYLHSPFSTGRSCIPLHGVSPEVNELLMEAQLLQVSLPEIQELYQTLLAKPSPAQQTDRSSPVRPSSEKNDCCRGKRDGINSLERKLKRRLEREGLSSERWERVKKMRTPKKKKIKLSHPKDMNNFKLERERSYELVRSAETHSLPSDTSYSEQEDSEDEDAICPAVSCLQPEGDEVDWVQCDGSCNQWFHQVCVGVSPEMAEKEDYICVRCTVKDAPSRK
#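 Compound dilutions met 200 nM (final) KDM5BΔAP for 10 min at room temperature before substrate addition. The substrate mix held 12.5 µM H3K4me3 with cofactors 25 µM α-ketoglutarate and 50 µM Fe²⁺. NADH signal gain over 30 min defined activity.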
# * = called active by the depositor; i = inactive. Potency is the fitted concentration of half-maximal effect.
SMILES,KDM5B inhibitor
COCCn1c(CO)nnc1C1CC(NC(=O)c2ccc3c(c2)CCO3)C1 (stereo not given),i
N#Cc1ccc(C(=O)N2CCCCCCNC(=O)[C@@H]3CCC[C@@H]32)cc1,i
CCCN(C(=O)Cn1cnc2sc(C)c(S(=O)(=O)N3CCN(c4ncccn4)CC3)c2c1=O)c1cccc(C)c1,i
O=C(O)CCC(=O)N[C@H]1CCN2C(=O)c3cc(-c4ccc5c(c4)OCO5)ccc3NC(=O)[C@H]12,i
CS(=O)(=O)N[C@H]1C[C@H]2C(=O)Nc3ccc(-c4ccc5c(c4)OCO5)cc3C(=O)N2C1,i
Cc1ccc(C)c(NC(=O)c2cc3c(N4CCSCC4)nc(C)cn3n2)c1,32µM*
CC(C)Oc1cccc2c1c(NC(=O)C1CCCO1)nn2Cc1ccccc1 (stereo not given),i
COc1ccc(-c2cc(C(=O)NCC[S+](C)(=O)[O-])c3c(c2)N(C)CCO3)cn1,32µM*
COc1ccc(C(=O)NCc2nnc3c(-c4nc(C(C)C)no4)cccn23)cc1F,32µM*
COCCN1C(=O)CS(=O)(=O)C12CCN(C(=O)c1ccc(C)c(F)c1)CC2,i
O=C(c1ccc[nH]c1=O)N1CCC(n2cc(-c3nc(-c4ccccc4)no3)nn2)CC1,i
O=C(NCc1nnc2cc(-c3nc(C4CC4)no3)ccn12)c1cccnc1,28µM*
C=CCO[C@@H]1CCN2C(=O)c3cc(-c4ccccc4)ccc3NC(=O)[C@H]12,i
Cn1c(=O)c2c(ncn2CC(=O)N(c2ccccc2)C2CCCCC2)n(C)c1=O,i
Cc1ccc(-c2cn3c(n2)N(C(=O)C2CCCO2)CCC3)cc1 (stereo not given),i
COc1ccc2[nH]c(C(=O)N3CCN4CCS(=O)(=O)N(C5CC5)C(=O)C4C3)cc2c1 (stereo not given),25µM*
CNc1nc(-c2ccc3c(c2)OCCCO3)cs1,i
CCOC(=O)N1CCc2c(sc3c2c(=O)n(-c2ccc(CC)cc2)c(=O)n3Cc2cc(C)ccc2C)C1,i
C/C(=N\NC(=O)c1cccc(C)c1)c1ccc(C)s1,i
O=C1NC2(CCN([S+](=O)([O-])c3cccc(C(F)(F)F)c3)C2)Oc2ccccc21 (stereo not given),i
CN(C)c1ccc2ncc(Nc3ccccc3)n2n1,i
CC(C)=CC(=O)Nc1ccccc1C(C)(C)C,i
Cc1ccc(C(=O)NC2CCN(c3cc(-c4ccccc4)[nH]n3)C2)cc1 (stereo not given),14µM*
Cc1nc(CNC(=O)c2cccc(S(=O)(=O)N3CCOCC3)c2)cs1,i
CC(C)CNC(=O)C(C)(C)Oc1nn(C(C)C)c2ccc(CN3CCOCC3)cc12,35µM*
SMILES,KDM5B inhibitor
CN(C)C(=O)CNC(=O)Cn1c(=O)c2c(ncn2Cc2ccco2)n(Cc2ccccc2)c1=O,i
O=C(Nc1ncc(-c2cccc(F)c2)c2c1OCC2)c1ccc(F)c(Cl)c1,22µM*
Cc1nc2ccc(C(=O)N3CCN(C(=O)C4CC4)CC3)cc2nc1C,i
Cc1ccc(C(=O)NCCN2CCOCC2)cc1S(=O)(=O)N1CCCCC1,i
Cc1ccc(S(=O)(=O)NC(CN(C)C)c2ccccc2)cc1F (stereo not given),i
COc1ccccc1C(=O)N1CCCn2nc(C)c(-c3ccccc3OCc3ccccc3)c21,i
O=C(Cn1nc2n(c1=O)CCCC2)NC1CCCC1,i
O=C(NC1CCCC(C(F)(F)F)C1)c1ccc(CN2CCCCC2)cc1 (stereo not given),i
COc1cccc(CN2Cc3nc(-c4cncnc4)ccc3OCC2=O)c1,i
Cc1csc(Nc2ccc3c(n2)CN(CCOc2ccccc2)C(=O)CO3)n1,i
O=C(c1cccc2[nH]ccc12)N1CCC(n2cc(-c3nc(-c4ccccc4)no3)nn2)C1 (stereo not given),25µM*
O=C(CSc1ccccc1C(=O)Nc1ccc2c(c1)OCCO2)NCc1ccco1,i
Cc1nc2scc(CC(=O)NCC(C)C)n2c(=O)c1-c1cc(C)n(-c2ccc(C(C)C)cc2)n1,28µM*
CCCCN(Cc1ccccc1)c1ccc(NS(=O)(=O)c2cc(C)c(C)cc2C)cc1C(=O)O,i
COC(=O)c1cc(NC(=O)c2nc3ccccc3nc2N2CCCC2)cc(C(=O)OC)c1,i
Clc1ccccc1C1Cn2nnc(-c3noc(COc4ccccc4)n3)c2CO1 (stereo not given),i
Cc1ccc(NC(=O)C2(N(C)C(=O)Cc3nc(N)n[nH]3)CCCCC2)cc1,i
Cc1cc(NC(=O)C(C)(C)C)cc(-c2nc3ncccc3o2)c1O,i
O=C(c1nc(-c2ccc(Cl)cc2)c2ccccn12)N1CCCC1,i
COc1ccc(-c2cc(C(=O)NCc3c(C)cc(C)[nH]c3=O)c3c(c2)N(C(C)C)CCO3)cc1OC,35µM*
CC(=O)c1cccc(-n2cccc2)c1,i
COc1cc(OC)cc(-c2onc(C)c2C(=O)NCCCSC)c1,i
CCOC(=O)c1c(C)[nH]c(C)c1S(=O)(=O)N1CCC(C(=O)NCc2ccc(F)cc2)CC1,i
COCC1(CNC(=O)c2cccc(OC)c2)C[C@@H](O)[C@@H](O)C1 (stereo not given in full),i
Cn1ccnc1CN1CCC2(CC1)CC(c1ccccc1)C(=O)N(C1CC1)C2 (stereo not given),i
CN1CCN(Cc2ncc[nH]2)CC12CCC(=O)N(CC(=O)O)CC2 (stereo not given),i
CC(=O)NC1(C)CCCN(Cc2cccc(Nc3ccncc3)c2)C1 (stereo not given),i

# Source: PubChem BioAssay
